An excerpt weighted towards active compounds, which were near 12% of everything screened.
BAZ2B inh: blocks human BAZ2B; AlphaScreen BAZ2B-H3K14Ac peptide displacement; Potency, µM (series often up to 114 µM), without a hit: top-dose activity change, negative = inhibition, actives largely listed as inhibitors; 360,000 tested, 4.4% active; note: potency is the fitted concentration of half-maximal effect; % is set by controls: 0 for no effect and ±100 for the full control effect; nearly all actives have a fitted effect of over 60% in size
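In this displacement format the biotinylated H3(5-23) peptide acetylated at Lys14 serves as ligand at 50 nM, with BAZ2B at 50 nM in PBS pH 7.4 containing 0.01% Tween-20. Donor and acceptor beads are 10 ug/mL final.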
PLK1 PBD inh: inhibitors of human PLK1 polo-box domain binding. 360,000 tested, 2.8% active. Potency, µM, for inactives: max response, negative = inhibition, actives largely listed as inhibitors. AID 720504. P53350. Plk1 PBD binding of FITC phosphopeptide, fluorescence polarization; note: potency is the fitted concentration of half-maximal effect; series mostly up to about 57 µM; % is set by controls: 0 for no effect and ±100 for the full control effect; nearly all actives have a fitted effect of over 65% in size
G9a block: G9a (human) methyltransferase inhibition. Q96KQ7. G9a H3K9 monomethylation, AlphaScreen, 2 h. Potency, µM (highest dose often 102 µM), inactives show at the highest dose activity, negative = inhibition, actives largely listed as inhibitors. 350,000 tested, 8.8% active. AID 504332; note: potency is the fitted concentration of half-maximal effect; % is set by controls: 0 for no effect and ±100 for the full control effect; nearly all actives have a fitted effect of over 75% in size
Target sequence (Q96KQ7 913-1193 limits assumed): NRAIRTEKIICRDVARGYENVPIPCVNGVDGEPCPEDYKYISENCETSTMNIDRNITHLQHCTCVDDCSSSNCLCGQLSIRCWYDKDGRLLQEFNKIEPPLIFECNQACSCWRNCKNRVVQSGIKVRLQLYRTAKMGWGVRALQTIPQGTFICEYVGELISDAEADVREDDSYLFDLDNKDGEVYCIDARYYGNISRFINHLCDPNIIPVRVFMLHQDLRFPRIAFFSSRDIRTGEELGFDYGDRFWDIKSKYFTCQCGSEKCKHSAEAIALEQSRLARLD
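G9a (20 nM) preincubated 15 min RT with compounds, then 500 nM biotinylated H3K9 peptide and 20 uM SAM added; 2 h RT reaction. Monomethyl-H3K9 product detected by AlphaScreen with anti-H3K9me1 antibody, streptavidin donor and anti-rabbit IgG acceptor beads.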
PI5P4Ka inh: blocks human PI5P4K alpha kinase activity. max response, %. 330,000 tested, 1.2% active. AID 652105. P48426. PI5P4Kalpha enzyme, ADP-Glo luminescence, 60 min; stronger effect = lower value; active = max response of -50% or lower; inconclusive = between -30% and -50%; inactive = -30% or higher; note: value at the top dose of about 77 µM; % is set by controls: 0 for no effect and ±100 for the full control effect
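Single end-point luminescence (ADP-Glo) quantified ADP from PI5P4Kalpha turnover; ATP 5 microM final, 1 h at RT, 0.1% CHAPS and 0.28 mM EGTA in HEPES pH 7.4.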
HP1b chromo inh: blocks HP1-beta chromodomain binding to methylated histone tails; P83916; AlphaScreen HP1-beta / biotin-H3K9me3 peptide binding; Potency, µM (top dose mostly 114 µM), inactives show at the highest dose activity change, negative = inhibition, actives largely listed as inhibitors; 390,000 tested, 0.56% active; AID 540317; note: potency is the fitted concentration of half-maximal effect; nearly all actives have a fitted effect of over 70% in size
Target sequence (P83916 whole entry, looked up): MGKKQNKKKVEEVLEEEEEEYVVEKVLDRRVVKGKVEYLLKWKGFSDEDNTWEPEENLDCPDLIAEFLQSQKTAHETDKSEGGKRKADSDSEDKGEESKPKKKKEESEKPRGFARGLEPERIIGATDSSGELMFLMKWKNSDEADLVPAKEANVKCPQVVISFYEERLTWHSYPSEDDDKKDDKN
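Compound inhibition of the preformed complex between 50 nM HP1-beta and 50 nM biotinylated H3K9me3 peptide was read by AlphaScreen. Buffer was PBS pH 7.4 with 0.01% Tween-20. Incubations ran 30 min at room temperature, with 10 ug/mL donor/acceptor beads.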
JMJD2A Tudor inh: inhibitors of human JMJD2A Tudor domain. O75164. AlphaScreen JMJD2A-Tudor / H3K4me3 peptide binding. Potency, µM (top dose mostly 114 µM), for the others: top-dose activity change, negative = inhibition, hits mostly inhibitors. 390,000 tested, 4.4% active; note: potency is the fitted concentration of half-maximal effect; % is set by controls: 0 for no effect and ±100 for the full control effect; nearly all actives have a fitted effect of over 50% in size
Numbers without * were called inactive; ? = inconclusive; · = not tested or not shown; [ ] = dose if it differs, or a comment. Unless noted, calls come from the whole dose curve; as a rule, active = well fitted curve in the direction sought with a large enough effect; inconclusive = small, poorly fitted or top-dose-only effect, or another doubt; inactive = no such curve, though single readings can be large; an effect the other way counts as inactive or inconclusive.

SMILES	BAZ2B inh	PLK1 PBD inh	G9a block	PI5P4Ka inh	HP1b chromo inh	JMJD2A Tudor inh
CCOCCCNC(=O)CN1CCN(S(=O)(=O)c2ccc3c(c2)CCC3)CC1	10%	7%	-9%[12.7 µM]	3	43%	5%
Nc1ccc2nc(-c3ccccc3)[nH]c2c1	?	0%	-10%[59 µM]	-12	-3%	-34%
COc1cc(CN2CCSCC2)c([N+](=O)[O-])cc1OC	?	-8%	·	0	?	2.2µM*
Cc1ccc2cc3cc(C(=O)N4CCN(c5ccccc5)CC4)oc3nc2c1	5%	·	-1%[59 µM]	·	11%[57 µM]	-8%
CC1CCN(C(=O)c2cccc(NC(=O)c3nsc4ccccc34)c2)CC1	0%	·	-4%[59 µM]	·	20%[57 µM]	?
Cc1ccc(NC(=S)Nc2ccc3[nH]c(=O)[nH]c3c2)cc1	-21%	19µM*	50µM*	-18	-15%	-7%[11.4 µM]
CC1CCCC(C)N1/N=C/c1ccc(Cl)cc1 (stereo not drawn)	-11%	-1%	6%[12.7 µM]	2	-2%	-35%
Cc1ccc(S(=O)(=O)N2CCC(C(=O)OCC(=O)N(Cc3ccccc3)C(C)C)CC2)cc1C	·	2%	·	7	·	·
Cc1ccc(S(=O)(=O)N2CCC(N3CCC(C)CC3)CC2)cc1	?	-2%	25µM*	11	?	1.6µM*
CCc1ccccc1NC(=O)CSC1=Nc2ccccc2C2=NC(Cc3ccccc3)C(=O)N12 (stereo not drawn)	-10%	·	5%[59 µM]	·	13%	-33%
COc1ccc(-c2cc(C(=O)NCc3ccc(F)cc3)[nH]n2)c(C)c1	·	3%	·	0	·	·
O=C(CSc1nc(-c2ccccc2)cs1)NCc1ccco1	-34%	-10%	?	1	14%	-30%
Cn1c(=O)n(C)c2cc(S(=O)(=O)NCCOCCO)ccc21	3%	-6%	-12%[12.7 µM]	·	13%	-9%
COc1cc(C2CC(=O)Oc3c2c(=O)n(C)c2ccccc32)cc(OC)c1OC (stereo not drawn)	50µM*	?	-8%	-9	?	-19%
CCc1nc(SCc2ccccc2C#N)n[nH]1	1%	-9%	-8%	-7	35%	-10%
O=C(c1cccc(C(=O)N2CCN(Cc3ccccc3)CC2)c1)N1CCN(Cc2ccccc2)CC1	-1%	-5%	?	5	30%	-5%
Nc1ccccc1S(=O)(=O)NCCCCc1ccccc1	-29%	-11%	-30%	0	46%	-5%
S=C(Nc1ccc2c(c1)OCO2)Nc1ccc2c(c1)OCO2	?	-30%	?	-23	?	-21%
Nc1nc(SCc2ccc(Cl)cc2Cl)c2ncn(C3OC(CO)C(O)C3O)c2n1 (stereo not drawn)	·	-6%	·	2	22%	-21%
CCOC(=O)CSc1nc(-c2ccc(OC)cc2)ns1	51%	11µM*	5µM*	7	19%	27%[57.1 µM]
COc1cccc(CN(Cc2ccco2)C(c2ccc(F)cc2)c2nnnn2C(C)(C)C)c1 (stereo not drawn)	21%	-1%	50µM*	14	47%	-14%
c1ccc(C2=Nn3c(Cn4nnc5ccccc54)nnc3SC2)cc1	-5%	3%	?	4	27%	-7%
Cc1ccccc1C(=O)Oc1cc(-c2ccc3c(c2)OCO3)cc(=O)c2c(C)oc(C)c12	?	·	14µM*	·	1%	-34%
CCCCOc1ccc(/C(O)=C2/C(=O)C(=O)N(Cc3cccnc3)C2c2ccncc2)c(C)c1 (stereo not drawn)	-19%	-3%	45µM*	0	23%	-15%
O=C(Nc1cc(C(F)(F)F)ccc1N1CCCC1)c1ccc2c(c1)OCO2	-20%	-6%	45µM*	9	51%	-20%
SMILES	BAZ2B inh	PLK1 PBD inh	G9a block	PI5P4Ka inh	HP1b chromo inh	JMJD2A Tudor inh
NCCCCNc1ncnc2ccc(-c3ccc4c(c3)OCO4)cc12	·	·	·	·	·	-32%
Cc1ccc2c(c1C)-c1c(ccc(C)c1C)C(=O)C2=O	·	19µM*	·	7	16µM*	50µM*
CC12CCC(C[N+](C)(C)C1)C2(C)C (stereo not drawn)	-8%	-17%	?	-8	-26%	22µM*
CCOC(=O)c1cnc2c(ccc3ccccc32)c1Nc1ccccc1O	-12%	·	-13%[59 µM]	·	31%	-8%
O=C(O)c1ccc(N/N=C/c2ccnc3ccccc23)cc1	-35%	-18%	?	-8	59%	-23%
O=c1c2ccccc2sc2c(CO)ccc(NCCN3CCCCC3)c12	·	0%	·	14	?	50µM*
C1CCN=C(Nc2nn[nH]n2)CC1	79µM*	-1%	?	·	-2%	7.9µM*
CC(=O)Nc1n[nH]c(S(=O)(=O)Cc2ccc(Cl)cc2Cl)n1	?	-2%	45µM*	-10	-4%	50µM*
CCOC(=O)Cc1csc(NC(=O)c2sc3nc4cc(C)ccc4cc3c2N)n1	13%	-3%	71µM*	-21	3%	40µM*
Cc1cccc(/C=N/NC(=O)c2c(-c3ccccc3)noc2C)c1O	25µM*	-2%	·	-7	42%	?
Oc1ccc2ccccc2c1CN1CCN(c2ccccc2F)CC1	10%	-11%	28µM*	-1	73%	-6%
Cc1nn2c(N)csc2nc1=O	?	·	79µM*	·	·	·
COc1cc([N+](=O)[O-])cc(/C=N/N(CCC#N)C(C)=O)c1O	?	-9%	45µM*	?	11%	-7%
Cc1ccc(Nc2nnc(SCC(=O)Nc3ncc(C(F)(F)F)cc3Cl)s2)cc1	-20%	-17%	7.1µM*	-13	19%	-23%
COc1ccc(S(=O)(=O)NCc2cccnc2)cc1C(=O)Nc1ccccc1	-5%	-5%	·	1	18%	-7%
CCN(CC)C1CCN(C(=O)CCn2nnnc2CN2CCOCC2)C1 (stereo not drawn)	-2%	2%	25%	4	20%	-14%
COc1ccc(C=C(c2nc3ccccc3s2)c2nc3ccccc3s2)cc1O	?	-1%	?	3	?	?
